Vaccinia Venus = inhibitors of vaccinia virus (Venus reporter). Vaccinia virus Venus reporter expression, fluorescence. actives 0.46% (n = 330,000). Potency, µM (doses to about 36.5 µM), for the others: top-dose activity change, negative = inhibition, actives largely listed as inhibitors. AID 720580; calls by dose curve; tested in A549 cells; note: nearly all actives have a fitted effect of over 30% in size
Pf growth 48h = inhibits P. falciparum growth in the first generation, 48 h | Potency, µM (titrated, usually from 28.7 µM), without a hit: at the top dose activity change, negative = inhibition, hits mostly inhibitors | AID 504832 | actives 5.9% (n = 310,000) | P. falciparum luciferase growth in erythrocytes, 48 h
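A one-generation exposure of luciferase-tagged malaria parasites in RPMI 1640/Albumax erythrocyte culture, 37 C and 5% CO2. Inhibition is inferred from decreased luminescence after adding detection reagent.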
AMA1 RON2 block = disrupts binding of P. falciparum AMA1 to RON2; AlphaScreen AMA1-biotinylated RON2 peptide binding; Potency, µM (doses to about 58.2 µM), inactives show at the highest dose activity change, negative = inhibition, hits mostly inhibitors; actives 0.2% (n = 360,000);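 note: 0% = vehicle wells and -100% = peptide control; nearly all actives have a fitted effect of over 45% in size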
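AMA1 (3D7) with his tag at 25 nM final met compounds first, then biotinylated RON2 peptide at 25 nM; detection used donor plus acceptor beads, 10 µg/mL apiece, read by AlphaScreen after 30 min at room temperature.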
Pf growth 96h = P. falciparum growth inhibition at 96 hour, primary screen for plastid delayed-death inhibitors. P. falciparum luciferase reporter growth, 96 h. Potency, µM (highest dose often 28.7 µM), for inactives: at the highest dose activity change, negative = inhibition, actives largely listed as inhibitors. actives 6.9% (n = 320,000). AID 504834
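Luminescence readout: decreased luciferase signal marks inhibited growth of reporter-expressing P. falciparum in infected red cells (2% hematocrit, 0.05% parasitemia final), exposed to compound two generations (96 h, 37 C, 5% CO2).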
VACV mCherry inh = vaccinia inhibition (mCherry reporter). Vaccinia virus mCherry reporter infection, fluorescence. Potency, µM (series often up to 36.5 µM), for the others: at the top dose activity change, negative = inhibition, hits mostly inhibitors. actives 0.63% (n = 310,000). AID 720579; calls by dose curve; tested in A549 cells; note: nearly all actives have a fitted effect of over 35% in size
Starred values were filed as active, the others as inactive; i = inactive; ? = inconclusive; / = not tested or not shown; + = active, no number; [ ] = dose if it differs, or a comment. Rows were chosen to be rich in hits. Some 8.7% of all compounds tested hit in one or more screens of this group. Unless noted, calls come from the whole dose curve; as a rule, active = well fitted curve in the direction sought with a large enough effect; inconclusive = small, poorly fitted or top-dose-only effect, or another doubt; inactive = no such curve, though single readings can be large; an effect the other way counts as inactive or inconclusive. Unless noted, % is set by controls: 0 for no effect and ±100 for the full control effect; potency is the fitted concentration of half-maximal effect.

SMILES | Vaccinia Venus | Pf growth 48h | AMA1 RON2 block | Pf growth 96h | VACV mCherry inh
CCOC(=O)Cc1ccc(NC(=O)NCc2c(-n3cccc3)sc3c2CCCC3)cc1 | -20% | / | / | / | -14%
N#Cc1ccc(C(c2nnnn2C2CCCC2)N2CCC(Cc3ccccc3)CC2)cc1 (stereo not drawn) | / | 4.7µM* | -8% | 143% | /
O=C(c1cccs1)N(Cc1cccnc1)c1nc2ccc(F)cc2s1 | -21% | / | / | / | -9%
NC(N)=N/N=C/c1cccc(Cl)c1Cl | -25% | 1.7µM* | -3% | 2.1µM* | -23%
COc1ccc(S(=O)(=O)N2CCN(C)CC2)cc1C | 4% | / | 5% | ? | -7%
CN(C)c1ccc(CNC(=O)CCc2ccc(S(=O)(=O)N3CCCCCC3)cc2)cc1 | -7% | 12µM* | ? | ? | ?
CCOc1ccc(CCNC(=O)C2CCCN(S(=O)(=O)c3c(C)n[nH]c3C)C2)cc1OCC (stereo not drawn) | -16% | 8.3µM* | -8% | 4% | i
Cc1cc(C)cc(NC(=O)c2sc3nc[nH]c(=O)c3c2C)c1 | -17% | / | / | / | -18%
CCCCNC(=O)c1ccc2c(=O)n(-c3ccccc3)c(=O)[nH]c2c1 | 0% | / | / | / | -1%
COc1ccc(N2CC(NC(=O)/C=C\c3ccc(OC)c(OC)c3)CC2=O)cc1 (stereo not drawn) | -14% | / | / | / | -17%
Brc1ccc2c(c1)C(OC1CN3CCC1CC3)c1ccccc1CS2 (stereo not drawn) | 11µM* | ? | -3% | 10µM* | ?
Cc1ccc2onc(CC(=O)Nc3cc(F)ccc3F)c2c1 | -9% | / | / | / | -12%
Cc1ccc2nc3c(cc(C(=O)NCc4ccco4)c(=N)n3Cc3ccco3)c(=O)n2c1 | -3% | 1.7µM* | 0% | -1% | -3%
Cc1cccc(OCCCC(=O)NC(C)C)c1 | 11µM* | -10% | -7% | -13% | /
O=C1c2ccccc2C(=O)N1CC(O)Cn1nnc2ccccc21 (stereo not drawn) | / | -3% | -4% | 9.3µM* | /
C[C@H](NC(=O)c1ncn2c1c(=O)[nH]c1ccccc12)c1ccccc1 | -6% | / | 19% | / | -20%
COc1ccc(CC(=O)Nc2cccc(C(C)=O)c2)cc1S(=O)(=O)N1CCOCC1 | / | -13% | 0% | -19% | /
S=C(NC1CCCCC1)NN(c1ccccc1)c1ccccc1 | -9% | 12µM* | 5% | 2.9µM* | -5%
Cc1cccn2c(=O)c(C(=O)NC3CC(C)CC(C)(C)C3)c(O)nc12 (stereo not drawn) | -4% | 3.7µM* | -5% | ? | i
CCC(C)Sc1ccc([C@@H]2[C@@H]3C(=O)N(C)C(=O)[C@@H]3[C@]3(C(=O)OC)CCCCN23)cc1OC (stereo partly drawn) | ? | ? | 5% | ? | -17%
CCN1CCN(C(=O)c2cc(S(=O)(=O)N3CCCCC3)ccc2Cl)CC1 | -6% | 40% | -12% | 10µM* | i
O=C1C=C(c2cccc(O)c2)C[C@@H](c2ccc(F)cc2)C1 | ? | ? | 2% | ? | i
O=C(O)C1Nc2c(Cl)cc(Cl)cc2C2C=CCC12 (stereo not drawn) | 28% | 14% | 14µM* | ? | -5%
C(=N\Nc1nc2ccccc2[nH]1)/c1ccc2c(c1)OCCO2 | / | ? | 35% | ? | /
CCCCN(C)CCCNC(=O)Cn1ncc2c3ccccc3n(Cc3cccc(Cl)c3)c2c1=O | -11% | / | / | / | -3%
SMILES | Vaccinia Venus | Pf growth 48h | AMA1 RON2 block | Pf growth 96h | VACV mCherry inh
COc1ccc(C(=O)Nc2cc(S(=O)(=O)c3ccc(Cl)cc3)c(O)c(C)c2C)cc1 | -3% | / | / | / | 4%
Cc1ccc(NC(=O)CCCOc2ccccc2)cc1S(=O)(=O)N1CCOCC1 | / | 10µM* | -2% | ? | /
Nc1ncnc2c1ccn2[C@@H]1O[C@H](CO)[C@@H](O)[C@H]1O | 1.8µM* | / | -2% | / | 1.4µM*
O=C(NCc1ccco1)c1sc2ccccc2c1Cl | -29% | 63% | 0% | 3.3µM* | /
Cc1ccc(C2=NNC(c3cccc(F)c3)S2)cc1 (stereo not drawn) | -7% | i | 20% | 12µM* | -8%
CC(=O)c1ccc(S(=O)(=O)N(C)CCCC(=O)N(C)Cc2c(F)cccc2Cl)cc1 | -6% | ? | -21% | 12µM* | i
Cc1csc2nc(COC(=O)c3ccc(NC(=O)C(C)C)cc3)cc(=O)n12 | -22% | / | / | / | i
Cc1ccc(S(=O)(=O)N2CCN(c3nc(-c4cncn4C)nc4ccccc34)CC2)cc1 | -28% | / | / | / | -8%
N/C(=N\OC(=O)N1CCOCC1)c1ccc(Cl)cc1 | -13% | 9.3µM* | 5% | ? | -14%
CCN1c2ccccc2NC2C1C(C(C)=O)C(=O)N2c1ccc(Cl)cc1 (stereo not drawn) | 25% | 13µM* | -12% | -102% | -3%
C[N+](C)(C)CC[N+]1(C)Cc2c(Cl)c(Cl)c(Cl)c(Cl)c2C1 | / | -10% | / | 0.24µM* | /
COc1ccc([C@@]23Oc4cc(OC)cc(OC)c4[C@]2(O)[C@H](O)[C@H](C(=O)N(C)C)[C@H]3c2ccccc2)cc1 | 0.0001µM* | / | 19% | / | +
Oc1ccccc1C=NNC(=S)NN=Cc1ccccc1O | ? | / | 38% | / | ?
O=C(NCC(c1ccco1)N1CCOCC1)c1ccc(F)c(F)c1 (stereo not drawn) | 1% | 52% | -4% | 0% | -14%
